This note sets out measurements from PubChem BioAssay (Tox21).

Records with an inconclusive call do not appear. Active and inactive are the calls of the source. Unless noted, calls come from the whole dose curve; as a rule, active = well fitted curve in the direction sought with a large enough effect in the repeat runs; inconclusive = weak or mixed curves; inactive = no such curve, though single readings can be large; an effect the other way counts as inactive or inconclusive.

Assay [1] is described as follows: qHTS assay for small molecule agonists of the p53 signaling pathway (AID 651631; calls by dose curve; note: nearly all actives have a fitted effect of over 15% in size). In short, it runs like this:
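Fluorescence intensity from cleaved LiveBLAzer B/G substrate (2 h, room temperature) served as the signal. Beforehand, HCT-116 reporter cells bearing p53 response elements were treated 16 h at 37 °C with DMSO-dissolved compounds.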
Background: In qHTS, concentration-response curves come from the screen itself.

Assay [2] in a line: qHTS assay for small molecules that induce genotoxicity in human embryonic kidney cells expressing luciferase-tagged ATAD5 (AID 651632). Note: nearly all actives have a fitted effect of over 15% in size. In short, it runs like this: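 Luminescent reporter readout, HEK293T ATAD5-luc line: 16 hr drug exposure (37C, 5% CO2) followed by Amplite, 30 min RT.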
Assay [3] is described as follows: qHTS assay for small molecule agonists of the p53 signaling pathway - cell viability (AID 651633; calls by dose curve;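 note: p53RE-bla HCT reporter cells with a stable beta-lactamase p53 reporter; nearly all actives have a fitted effect of over 30% in size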). In short, it runs like this:
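p53RE-bla cells, seeded at 4,000 per well and rested 5 h at 37 C/5% CO2, received compounds in DMSO for 16 h at 37 C. CellTiter-Glo was then added, and luminescence was read after 30 min at room temperature to gauge cytotoxicity.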

A short description of assay [4]: qHTS assay for small molecules that induce genotoxicity in human embryonic kidney cells expressing luciferase-tagged ATAD5 - cell viability (AID 651634; calls by dose curve; note: nearly all actives have a fitted effect of over 25% in size). In short, it runs like this:
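Viability read: CellTiter-Fluor fluorescence, 30 min at 37C. Cells: HEK293T, luciferase-tagged ATAD5. Exposure: 15.5 hr, 37C, 5% CO2, compound or DMSO vehicle.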

Assay [5] can be described thus: qHTS assay for small molecule disruptors of the mitochondrial membrane potential - cell viability (AID 720634; calls by dose curve;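 note: human HepG2 liver cancer cells; nearly all actives have a fitted effect of over 20% in size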). In short, it runs like this:
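HepG2, 1 hr compound, 37 C. ATP luminescence via CellTiter-Glo, 30 min RT, same well as m-MPI.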

Assay [6] in a line: qHTS assay to test for compound auto fluorescence at 590 nm (red) in HepG2 cells (AID 720674). In short, it runs like this:
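Rose Bengal sodium served as the red fluorophore standard. HepG2 monolayers (overnight attachment, MEM with 10% FBS) were exposed to test compounds for 1 hr at 37 C and read at Ex 540/Em 590 nm.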

Assay [7] can be described thus: qHTS assay to test for compound auto fluorescence at 535 nm (green) in HepG2 cells (AID 720675).
Assay [8] in a line: qHTS assay to test for compound auto fluorescence at 590 nm (red) in HEK293 cells (AID 720679). In short, it runs like this: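 HEK293 cells (2,000/well, 10% dialyzed FBS) attached 4-5 hr, then dosed with compound or DMSO and incubated overnight at 37C, 5% CO2. Red fluorescence read at 540/590 nm, Rose Bengal sodium as reference fluorophore.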
The nature of assay [9]: qHTS assay to test for compound auto fluorescence at 535 nm (green) in HEK293 cells (AID 720680).
A short description of assay [10]: qHTS assay to test for compound auto fluorescence at 460 nm (blue) in HEK293 cell free culture (AID 720681). In short, it runs like this:
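Test compounds were pinned into cell-free culture medium (DMEM with 10% FBS) and fluorescence was read directly at Ex/Em 405/460 nm. Signals were expressed as fluorescence equivalents of triamterene, with DMSO vehicle as control.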

Assay [11] can be described thus: qHTS assay to test for compound auto fluorescence at 535 nm (green) in HEK293 cell free culture (AID 720682). In short, it runs like this: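 Intrinsic compound fluorescence is measured in culture medium containing 10% FBS, with excitation at 485 nm and detection at 535 nm, referenced to fluorescein.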
Assay [12] can be described thus: qHTS assay to test for compound auto fluorescence at 590 nm (red) in HEK293 cell free culture (AID 720683). In short, it runs like this: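 Tox21 10K library compounds were pinned into cell-free DMEM with 10% FBS and fluorescence was read at excitation 540 nm. Activity is expressed as Rose Bengal sodium equivalency.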
Assay [13] is described as follows: qHTS assay to test for compound auto fluorescence at 590 nm (red) in HepG2 cell free culture (AID 720684). In short, it runs like this: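 Red fluorescence (540 nm excitation, 590 nm emission) was measured after compound transfer into cell-free MEM supplemented with 10% FBS. Values are equivalencies against Rose Bengal sodium.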
Assay [14] can be described thus: qHTS assay to test for compound auto fluorescence at 535 nm (green) in HepG2 cell free culture (AID 720686).
The target of assay [15] is Glucocorticoid receptor (Homo sapiens) (UniProt P04150). Description: qHTS assay to identify small molecule agonists of the glucocorticoid receptor (GR) signaling pathway (AID 720691; active = well fitted activation curve with a large enough effect in the signal ratio in the repeat runs, not every such curve was filed as active; the % refers to the signal ratio). The settings on record: GR-bla HeLa, beta-lactamase reporter ratio, 18 h; activation: at 62.4 µM (top of the series). In short, it runs like this:
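qHTS in GR-bla HeLa cells: 4 h settling at 37 C/5% CO2, 18 h compound incubation at 37 C, 2 h LiveBLAzer B/G FRET substrate at room temperature, fluorescence intensity measured.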

Assay [16] has the same target. Description: qHTS assay to identify small molecule antagonists of the glucocorticoid receptor (GR) signaling pathway (AID 720692; active = well fitted inhibition curve with a large enough effect in the signal ratio in the repeat runs, not every such curve was filed as active; the % refers to the signal ratio). In short, it runs like this: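 Inhibition of glucocorticoid signalling is measured in HeLa cells with a GRE-controlled beta-lactamase reporter; cells are co-treated with compound and 5 nM dexamethasone (final) for 18 h before FRET substrate readout.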

The nature of assay [17]: qHTS assay for small molecule disruptors of the mitochondrial membrane potential (AID 720635). Note: potency is the fitted concentration of half-maximal effect. In short, it runs like this:
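HepG2 cells (2,000/well) attached overnight at 37C, then took compound for 1 hr at 37C, 5% CO2. Mito-MPS dye was added for 30 min; fluorescence was read at 490/535 nm (monomers) and 540/590 nm (aggregates).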

Assay [18] can be described thus: qHTS assay to test for compound auto fluorescence at 460 nm (blue) in HEK293 cells (AID 720678). In short, it runs like this:
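HEK293 cells (2,000/well, medium with 10% dialyzed FBS) attached 4-5 hr, then exposed to compound overnight at 37C, 5% CO2. Blue fluorescence read at 405/460 nm, with triamterene as reference fluorophore.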

The nature of assay [19]: qHTS assay to test for compound auto fluorescence at 460 nm (blue) in HepG2 cell free culture (AID 720685). In short, it runs like this:
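Compound (23 nL) or DMSO pinned into cell-free MEM with 10% FBS; blue fluorescence read at 405/460 nm excitation/emission, expressed as auto-fluorescence equivalency to triamterene.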

Assay [20] can be described thus: qHTS assay to test for compound auto fluorescence at 460 nm (blue) in HepG2 cells (AID 720687). In short, it runs like this: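 Cells (2,000/well in MEM with 10% FBS) attached overnight at 37 C, then were exposed to compound or DMSO for 1 hr at 37 C, 5% CO2. Fluorescence read at Ex/Em 405/460 nm, expressed as triamterene-equivalent signal.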

Chain of Glucocorticoid receptor (Homo sapiens) (P04150 whole entry, looked up): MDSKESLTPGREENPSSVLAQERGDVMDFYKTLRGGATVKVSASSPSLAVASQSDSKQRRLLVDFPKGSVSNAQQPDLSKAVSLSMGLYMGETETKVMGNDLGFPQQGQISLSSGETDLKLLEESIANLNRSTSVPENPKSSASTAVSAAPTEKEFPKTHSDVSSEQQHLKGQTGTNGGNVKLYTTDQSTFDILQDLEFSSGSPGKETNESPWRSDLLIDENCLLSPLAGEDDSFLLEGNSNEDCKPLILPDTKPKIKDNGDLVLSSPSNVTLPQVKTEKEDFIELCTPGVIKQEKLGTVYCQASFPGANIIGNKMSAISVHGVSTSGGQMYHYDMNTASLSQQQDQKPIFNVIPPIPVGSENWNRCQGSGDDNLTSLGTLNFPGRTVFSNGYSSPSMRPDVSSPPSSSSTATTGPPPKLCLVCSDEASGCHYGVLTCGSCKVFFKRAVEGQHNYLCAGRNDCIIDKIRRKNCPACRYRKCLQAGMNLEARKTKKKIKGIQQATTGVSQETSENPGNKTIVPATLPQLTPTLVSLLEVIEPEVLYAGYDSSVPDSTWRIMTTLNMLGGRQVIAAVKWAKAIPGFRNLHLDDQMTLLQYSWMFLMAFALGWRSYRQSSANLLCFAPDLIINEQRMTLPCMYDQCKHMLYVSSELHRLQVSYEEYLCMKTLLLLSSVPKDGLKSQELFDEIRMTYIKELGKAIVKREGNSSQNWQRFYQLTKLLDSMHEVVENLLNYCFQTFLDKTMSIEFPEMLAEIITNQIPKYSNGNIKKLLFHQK

`CC(C)(C)[C@@H](O)[C@@H](Cc1ccc(Cl)cc1)n1cncn1`: the Potency result in assay [1], in [3], in assay [4], in assay [5], in [15] and in assay [16] was “inactive” each time. Besides, the result in assay [2], in [6], in [7], in [8], in [9] and in [10] was inactive. The result in assay [11], in assay [12], in assay [13] and in [14] was inactive.
For the molecule `CCCCCCCCCCCCCCO`, the Potency entry in assay [1], in assay [3], in [4] and in assay [5] was “inactive” each time. For the same molecule, the outcome in [2], in assay [6], in assay [7], in [18], in assay [8] and in assay [9] was inactive. Besides, the result in assay [10], in assay [11], in assay [12], in assay [13] and in assay [14] was inactive. In assay [17], the Potency is 61.1 µM (active).
With `N[C@@H](Cc1cc(I)c(Oc2cc(I)c(O)c(I)c2)c(I)c1)C(=O)O`, the Potency result in assay [1], in assay [3], in assay [4], in assay [5] and in assay [15] was “inactive” throughout. In addition, the outcome in [2], in assay [6], in [7], in [18], in [8] and in assay [9] was inactive. Also, the call in [10], in [11], in assay [12], in assay [13] and in assay [14] was inactive.
Take `CC1CCC2CC1C2(C)C` (stereo not drawn): the Potency result in assay [1], in assay [3], in [4], in assay [5], in assay [17] and in assay [15] was “inactive” in each case. Further, the molecule was classed as inactive in assay [2], in assay [6], in assay [7], in assay [8], in assay [9] and in assay [10]. In addition, the result in [11], in assay [12], in [13], in assay [19], in [14] and in assay [20] was inactive.
With `O=P(OC(CCl)CCl)(OC(CCl)CCl)OC(CCl)CCl`, the Potency entry in assay [1], in [3], in [5] and in assay [15] was “inactive” in each case. Besides, the result in [2], in assay [6], in assay [7], in assay [9], in [10] and in [11] was inactive. For the same molecule, the call in assay [12], in assay [13] and in assay [14] was inactive. Besides, the Potency in assay [17] is 61.1 µM (active).
In the case of `CC(C)CC(=O)CC(C)C`, the Potency result in assay [1], in assay [3], in assay [5] and in [17] was “inactive” each time. Further, the result in assay [2], in assay [6], in [7], in [8], in [9] and in [10] was inactive. In addition, the call in assay [11], in assay [12], in assay [13], in assay [19], in assay [14] and in assay [20] was inactive.
On to `Cc1ccc(S(N)(=O)=O)cc1`, for which the Potency entry in assay [1], in [3], in assay [5], in assay [17] and in assay [15] was “inactive” in each case. Also, the result in assay [2], in assay [6], in assay [7], in [18], in [8] and in [9] was inactive. The call in assay [10], in assay [11], in assay [12], in [13], in assay [19] and in assay [14] was inactive.
On to `CCCCCCCCCCCCCCCO`, for which the Potency result in assay [1], in assay [3] and in [4] was “inactive” throughout. In addition, the call in assay [2], in assay [6], in [7], in assay [8], in assay [9] and in assay [10] was inactive. The outcome in assay [11], in assay [12], in assay [13], in assay [19] and in assay [14] was inactive.
Turning to `O=C1CCC(N2C(=O)c3ccccc3C2=O)C(=O)N1` (stereo not drawn), the Potency result in assay [1], in assay [3], in [5] and in assay [15] was “inactive” throughout. Moreover, the molecule was classed as inactive in assay [2], in [6], in [7], in [18], in assay [9] and in assay [10]. In addition, the result in [11], in assay [12], in assay [13], in assay [19], in assay [14] and in assay [20] was inactive.
